# Assay results: PubChem BioAssay (EPA / NIEHS)
# Where “and” joins values, the source holds several entries; their conditions need not be identical. Equal entries are not always repeated. Where a structure was tested more than once in an assay, its records may differ in their call. Calls of active or inactive are those of the source. Rule for the calls: active = hit-call score of the fitted dose curve at least 0.9, where 1 is the maximum; inactive = score below 0.9.
# How the values were obtained:
# [1] = read-out: Human Leukocyte Antigen - DR isotype (HLADR), HLA-DRA (gene 3122); test: BSK_BE3C_HLADR: BioMAP Diversity Plus: BE3C Assay for Human Leukocyte Antigen - DR isotype (HLADR) Biomarker Activity (AID 2283032); conditions: primary human bronchial epithelial cells; actives raise or lower the signal
# Procedure, shortened: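 ELISA read-out of HLA-DR on human lung bronchial epithelial primary cells, measured 24 h post-dosing. Both increases and decreases were scored relative to DMSO vehicle.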
# [2] = read-out: Vascular cell adhesion molecule 1 (VCAM1), VCAM1 (gene 7412); test: BSK_4H_VCAM1: BioMAP Diversity Plus: 4H Assay for Vascular cell adhesion molecule 1 (VCAM1) Biomarker Activity (AID 2283033); conditions: primary human endothelial cells (HUVEC); actives raise or lower the signal
# Procedure, shortened: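 ELISA read-out of VCAM-1 on human umbilical vein endothelium 24 hours after chemical dosing; gain or loss of signal was fitted relative to DMSO, with sulforhodamine B staining of parallel cultures flagging overt cytotoxicity.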
# [3] = read-out: Interferon-gamma inducible Protein 10 (IP10), CXCL10 (gene 3627); test: BSK_BE3C_IP10: BioMAP Diversity Plus: BE3C Assay for Interferon-gamma inducible Protein 10 (IP10) Biomarker Activity (AID 2283034); conditions: primary human bronchial epithelial cells; actives raise or lower the signal
# Procedure, shortened: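 Chemical is dosed onto human lung bronchial epithelial primary cells, cultures are incubated 24 h, and IP-10 is then quantified by ELISA. Gain or loss of signal is fitted in both directions relative to DMSO.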
# [4] = read-out: Monokine induced gamma interferon (MIG), CXCL9 (gene 4283); test: BSK_BE3C_MIG: BioMAP Diversity Plus: BE3C Assay for Monokine induced gamma interferon (MIG) Biomarker Activity (AID 2283035); conditions: primary human bronchial epithelial cells; actives raise or lower the signal;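 note: MIG protein measured by ELISA in BE3C cultures after 24 h of dosing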
# Procedure, shortened: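 Primary human bronchial epithelial cells treated for 24 h; MIG levels measured by ELISA, fitted bidirectionally versus DMSO. Parallel SRB total-protein staining assessed cytotoxicity.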
# [5] = read-out: Plasminogen activator inhibitor-1 (PAI1), SERPINE1 (gene 5054); test: BSK_BE3C_PAI1: BioMAP Diversity Plus: BE3C Assay for Plasminogen activator inhibitor-1 (PAI1) Biomarker Activity (AID 2283037); conditions: primary human bronchial epithelial cells; actives raise or lower the signal
# Procedure, shortened: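 Primary human lung bronchial epithelial cells; chemical dosing; 24 h; PAI-1 measured by ELISA; bidirectional fit referenced to DMSO as negative control.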
# [6] = read-out: urokinase plasminogen activator (uPA), PLAU (gene 5328); test: BSK_BE3C_uPA: BioMAP Diversity Plus: BE3C Assay for urokinase plasminogen activator (uPA) Biomarker Activity (AID 2283038); conditions: primary human bronchial epithelial cells; actives raise or lower the signal;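 for outcome: uPA protein level quantified by ELISA in cell cultures; uPA read one day after compound addition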
# Procedure, shortened: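 Human primary bronchial epithelial cells were exposed to chemical for 24 h, then uPA levels were measured by ELISA. Responses were fitted bidirectionally against DMSO as negative control and baseline. Parallel SRB staining of total protein gauged overt cytotoxicity.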
# [7] = read-out: Urokinase-type plasminogen activator receptor (uPAR), PLAUR (gene 5329); test: BSK_BE3C_uPAR: BioMAP Diversity Plus: BE3C Assay for Urokinase-type plasminogen activator receptor (uPAR) Biomarker Activity (AID 2283039); conditions: primary human bronchial epithelial cells; actives raise or lower the signal;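 note: cells exposed to compound for one day before measurement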
# Procedure, shortened: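 Human bronchial epithelial primary cells; chemical exposure 24 h; uPAR by ELISA; bidirectional fit vs DMSO control.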
# [8] = read-out: Interleukin-6 (IL6), IL6 (gene 3569); test: BSK_CASM3C_IL6: BioMAP Diversity Plus: CASM3C Assay for Interleukin-6 (IL6) Biomarker Activity for (AID 2283040); conditions: primary human coronary artery smooth muscle cells; actives raise or lower the signal
# [9] = read-out: Interleukin-8 (IL8), CXCL8 (gene 3576); test: BSK_CASM3C_IL8: BioMAP Diversity Plus: CASM3C Assay for Interleukin-8 (IL8) Biomarker Activity (AID 2283042); conditions: primary human coronary artery smooth muscle cells; actives raise or lower the signal;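 note: IL-8 protein level quantified by ELISA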
# [10] = read-out: Human Leukocyte Antigen - DR isotype (HLADR), HLA-DRA (gene 3122); test: BSK_CASM3C_HLADR: BioMAP Diversity Plus: CASM3C Assay for Human Leukocyte Antigen - DR isotype (HLADR) Biomarker Activity (AID 2283043); conditions: primary human coronary artery smooth muscle cells; actives raise or lower the signal;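 note: cell-surface HLA-DR protein level quantified by ELISA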
# [11] = read-out: Macrophage colony-stimulating factor (MCSF), CSF1 (gene 1435); test: BSK_CASM3C_MCSF: BioMAP Diversity Plus: CASM3C Assay for Macrophage colony-stimulating factor (MCSF) Biomarker Activity (AID 2283044); conditions: primary human coronary artery smooth muscle cells; actives raise or lower the signal;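 note: M-CSF protein amount quantified by ELISA after 24 h exposure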
# [12] = read-out: Low-density lipoprotein receptor (LDLR), LDLR (gene 3949); test: BSK_CASM3C_LDLR: BioMAP Diversity Plus: CASM3C Assay for Low-density lipoprotein receptor (LDLR) Biomarker Activity (AID 2283045); conditions: primary human coronary artery smooth muscle cells; actives raise or lower the signal;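 note: LDLR protein level on the cell surface quantified by ELISA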
# [13] = read-out: Monocyte Chemoattractant Protein-1 (MCP1), CCL2 (gene 6347); test: BSK_CASM3C_MCP1: BioMAP Diversity Plus: CASM3C Assay for Monocyte Chemoattractant Protein-1 (MCP1) Biomarker Activity (AID 2283046); conditions: primary human coronary artery smooth muscle cells; actives raise or lower the signal;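 note: MCP-1 level quantified by ELISA 24 h after dosing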
# [14] = BSK_CASM3C_Proliferation: Cell Proliferation Assessment in the BioMAP Diversity Plus: CASM3C Assay (AID 2283047); conditions: primary human coronary artery smooth muscle cells;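 note: sulforhodamine B total protein stain as relative cell number at 560 nm; sub-confluent cells exposed 48 h before staining; fitted both ways against DMSO so gain or loss of cell number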
# [15] = read-out: Monokine induced gamma interferon (MIG), CXCL9 (gene 4283); test: BSK_CASM3C_MIG: BioMAP Diversity Plus: CASM3C Assay for Monokine induced gamma interferon (MIG) Biomarker Activity (AID 2283048); conditions: primary human coronary artery smooth muscle cells; actives raise or lower the signal
# [16] = read-out: serum amyloid A (SAA), SAA1 (gene 6288); test: BSK_CASM3C_SAA: BioMAP Diversity Plus: CASM3C Assay for serum amyloid A (SAA) Biomarker Activity (AID 2283049); conditions: primary human coronary artery smooth muscle cells; actives raise or lower the signal;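 note: SAA protein level quantified by ELISA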
# [17] = BSK_CASM3C_SRB: Viability Assessment in the BioMAP Diversity Plus: CASM3C Assay (AID 2283050); conditions: primary human coronary artery smooth muscle cells;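 note: total protein by SRB staining as cytotoxicity measure in parallel cultures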
# [18] = read-out: Thrombomodulin, THBD (gene 7056); test: BSK_CASM3C_Thrombomodulin: BioMAP Diversity Plus: CASM3C Assay for Thrombomodulin Biomarker Activity (AID 2283051); conditions: primary human coronary artery smooth muscle cells; actives raise or lower the signal;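 note: thrombomodulin protein level measured by ELISA 24 h after dosing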
# [19] = read-out: Tissue Factor, F3 (gene 2152); test: BSK_CASM3C_TissueFactor: BioMAP Diversity Plus: CASM3C Assay for Tissue Factor Biomarker Activity (AID 2283052); conditions: primary human coronary artery smooth muscle cells; actives raise or lower the signal;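 note: cell surface tissue factor protein level read by ELISA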
structure (smiles),measurement,setting,value
[Cd+2].[Cl-].[Cl-],AC50,[1],20 µM (active)
same,AC50,[2],31.6 µM (active) and 27.1 µM (active)
same,AC50,[3],20 µM (active)
same,outcome,[3],inactive
same,outcome,[4],inactive
same,AC50,[5],3.97 µM (active)
same,outcome,[5],inactive
same,AC50,[6],29.9 µM (active)
same,outcome,[6],inactive
same,outcome,[7],inactive
same,AC50,[8],4.02 µM (active) and 2.92 µM (active)
same,outcome,[9],inactive
same,AC50,[10],9.22 µM (active) and 6.47 µM (active)
same,AC50,[11],6.22 µM (active) and 3.72 µM (active)
same,AC50,[12],6.42 µM (active) and 6.31 µM (active)
same,AC50,[13],7.14 µM (active) and 4.39 µM (active)
same,AC50,[14],2.7 µM (active) and 2.27 µM (active)
same,AC50,[15],4.6 µM (active) and 4.58 µM (active)
same,AC50,[16],3.68 µM (active) and 2.71 µM (active)
same,AC50,[17],15.4 µM (active) and 15.2 µM (active)
same,outcome,[18],inactive
same,AC50,[19],5.81 µM (active) and 8.45 µM (active)
